# In PubChem BioAssay:
# Calls of active or inactive are those of the source.
# Key:
# Albumin (Bos taurus) = Albumin (Bos taurus) (UniProt P02769); assay: compounds binding labelled BSA control protein – biochemical, small-molecule microarray, Alexa647 label, 635/667 nm fluorescence, artefact control for SMM control protein annotation, profiling panel (AID 1118); settings: BSA-A647 binding, fluorescence 635 nm, higher = more signal;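 further: score merges 667 nm emission intensity and signal-to-noise per printed compound spot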
# [1] = probe aXIP binding to arrayed compounds – biochemical, NeuroSMM set, 635/667 nm fluorescence, primary screen (AID 1119); settings: small-molecule microarray, higher = more signal, called active from +8 up or from −8 down;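 further: probe is the protein aXip251-270 applied at 1 µg/mL to compound-printed slides; binding of probe to printed compounds measured as 667 nm fluorescence plus signal to noise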
# [2] = probe aNOTCH3 binding on compound microarray – biochemical, small-molecule microarray, 635/667 nm fluorescence, primary screen (AID 1120); settings: higher = more signal;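 further: probe is a biotin-tagged antibody raised against NOTCH3 rather than NOTCH3 protein; score merges spot fluorescence near 667 nm with spot signal to noise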
# [3] = probe aNOTCH2 binding on compound microarray – biochemical, small-molecule microarray, 635/667 nm fluorescence, primary screen (AID 1121); settings: higher = more signal;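 further: score merges feature fluorescence read at 667 nm with its signal to noise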
# [4] = target: Carbonic anhydrase 2 (Homo sapiens) (UniProt P00918); assay: compounds binding carbonic anhydrase 2 – biochemical, small-molecule microarray, Alexa647-labelled CAII, profiling panel (AID 1122); settings: CAII-A647 binding fluorescence, higher = more signal
# [5] = COS7 lysate on small-molecule microarray, probe aHis, 635 nm (AID 1123); settings: COS7 cell lysate, fluorescence, higher = more signal;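 further: z-score combines 667nm fluorescence intensity with signal-to-noise per printed compound spot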
# [6] = probe aLAP1 signal on lysate-treated microarray – cell lysate, small-molecule microarray, COS7 lysate, primary screen (AID 1124); settings: probe aLAP1, fluorescence, higher = more signal;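 further: lysate comes from COS7 cells expressing LAP1 and is applied at 0.3 µg/mL; score merges spot fluorescence near 667 nm with signal-to-noise over triplicate slides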
# Sam68 (KHDRBS1) = assay: compounds binding KHDRBS1 protein – biochemical, small-molecule microarray, 635 nm fluorescence, primary screen (AID 1125); settings: higher = more signal;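 further: score merges 667 nm channel intensity with signal to noise over triplicate slides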
# [7] = test system: Chordin-like protein 2 (CHRDL2); assay: compounds binding chordin-like 2 – biochemical, small-molecule microarray, 635 nm fluorescence, primary screen (AID 1126); settings: fluorescence 635 nm, higher = more signal;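 further: printed compound slides probed with Chrdl2 protein at 4 µg/mL for 1 h at 4 C; score merges 667 nm emission intensity with signal to noise over three replicate slides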
# [8] = target: Concanavalin-A (Canavalia ensiformis) (UniProt P02866); assay: compounds binding concanavalin A lectin – biochemical, small-molecule microarray, Alexa647 label, 635 nm, artefact control for SMM control protein annotation, primary screen (AID 1127); settings: ConA-A647 binding fluorescence, higher = more signal;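 further: z combines 667 nm emission intensity with signal-to-noise across three replicate slides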
# [9] = compounds binding Alexa647 anti-His antibody – biochemical, small-molecule microarray, 635 nm fluorescence, artefact control for SMM control protein annotation, primary screen (AID 1128); settings: higher = more signal;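 further: score merges feature fluorescence with signal-to-noise for each printed compound spot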
# [10] = test system: Human papillomavirus type 1a E7 protein (residues 1-88); assay: HPV1a E7 small-molecule binders, primary screen, biochemical, small-molecule microarray, residues 1-88, 635 nm (AID 1129); settings: small-molecule microarray binding, fluorescence 635 nm; higher = more signal
# [11] = target: Focal adhesion kinase 1 (Homo sapiens) (UniProt Q05397); assay: PTK2 protein binding on printed compound slides – biochemical, small-molecule microarray, 635/667 nm fluorescence, BSA, DTT, primary screen (AID 1130); settings: 635 nm fluorescence, higher = more signal;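 further: composite of spot emission at 667 nm and signal to noise over triplicate slides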
# [12] = test system: Fibrinogen (Alexa647-labelled); assay: Alexa647-fibrinogen binding to printed small molecules – biochemical, small-molecule microarray, 635/667 nm fluorescence, artefact control for SMM control-protein annotation, profiling panel (AID 1131); settings: fibrinogen-A647 binding fluorescence, higher = more signal;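 further: z-score merges 667 nm fluorescence with per-spot signal-to-noise over triplicate slides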
# [13] = target: Follistatin (Homo sapiens) (UniProt P19883); assay: FST protein binding to printed compounds – biochemical, small-molecule microarray, 635/667 nm fluorescence, primary screen (AID 1132); settings: 635 nm fluorescence, higher = more signal
# [14] = target: Fibroblast growth factor 2 (Homo sapiens) (UniProt P09038); assay: basic fibroblast growth factor binding to printed compounds – biochemical, small-molecule microarray, 635/667 nm fluorescence, primary screen (AID 1133); settings: FGF2, fluorescence 635/667, higher = more signal
# [15] = JC-1 mitochondrial potential readout, lung cancer cells – cell-based, A549, JC-1 fluorescence, basal, 24 h, 100 nL, profiling panel (AID 1138); settings: higher = more signal;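 further: A549 lung adenocarcinoma cells under basal conditions with no added stimulus; test concentration not given here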
# Lefty1 = Lefty1 protein binding to printed compounds – biochemical, small-molecule microarray, 635/667 nm fluorescence, primary screen (AID 1139); settings: fluorescence 635/667, higher = more signal
# [16] = test system: wheat germ agglutinin (Triticum aestivum), Alexa647-labelled; assay: Alexa647-WGA lectin binding to printed small molecules – biochemical, small-molecule microarray, 635/667 nm fluorescence, artefact control for SMM control-protein annotation, profiling panel (AID 1140); settings: WGA-A647 binding, 635 nm fluorescence, higher = more signal;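 further: score merges 667 nm feature emission with signal to noise over triplicate slides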
# [17] = target: Luciferin 4-monooxygenase (Photinus pyralis) (UniProt P08659); assay: inhibition of purified Photinus pyralis luciferase – biochemical, luminescence, purified enzyme, 2006 set, primary screen (AID 1141); settings: purified firefly luciferase, SteadyGlo luminescence, 30 min; higher = more signal, called active from +8 up or from −8 down;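 further: cell-free assay with purified firefly luciferase at 100 ng per well in PBS; test concentration not given here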
# Luciferin 4-monooxygenase (Photinus pyralis), sequence (P08659 whole entry, looked up): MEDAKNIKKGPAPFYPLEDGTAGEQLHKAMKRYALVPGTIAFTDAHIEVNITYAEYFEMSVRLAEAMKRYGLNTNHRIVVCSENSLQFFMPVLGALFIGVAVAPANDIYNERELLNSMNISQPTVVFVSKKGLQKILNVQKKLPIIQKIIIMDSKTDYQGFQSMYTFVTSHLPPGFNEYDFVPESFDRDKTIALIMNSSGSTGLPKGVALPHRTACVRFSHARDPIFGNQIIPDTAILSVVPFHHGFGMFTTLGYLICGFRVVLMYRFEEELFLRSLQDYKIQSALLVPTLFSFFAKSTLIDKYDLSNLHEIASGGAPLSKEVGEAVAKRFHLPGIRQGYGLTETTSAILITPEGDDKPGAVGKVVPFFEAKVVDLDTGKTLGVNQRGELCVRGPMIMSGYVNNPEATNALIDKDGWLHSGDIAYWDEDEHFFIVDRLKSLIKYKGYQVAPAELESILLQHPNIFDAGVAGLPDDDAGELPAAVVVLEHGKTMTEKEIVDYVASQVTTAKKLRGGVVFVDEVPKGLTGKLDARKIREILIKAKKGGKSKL
# Albumin (Bos taurus), sequence (P02769 whole entry, looked up): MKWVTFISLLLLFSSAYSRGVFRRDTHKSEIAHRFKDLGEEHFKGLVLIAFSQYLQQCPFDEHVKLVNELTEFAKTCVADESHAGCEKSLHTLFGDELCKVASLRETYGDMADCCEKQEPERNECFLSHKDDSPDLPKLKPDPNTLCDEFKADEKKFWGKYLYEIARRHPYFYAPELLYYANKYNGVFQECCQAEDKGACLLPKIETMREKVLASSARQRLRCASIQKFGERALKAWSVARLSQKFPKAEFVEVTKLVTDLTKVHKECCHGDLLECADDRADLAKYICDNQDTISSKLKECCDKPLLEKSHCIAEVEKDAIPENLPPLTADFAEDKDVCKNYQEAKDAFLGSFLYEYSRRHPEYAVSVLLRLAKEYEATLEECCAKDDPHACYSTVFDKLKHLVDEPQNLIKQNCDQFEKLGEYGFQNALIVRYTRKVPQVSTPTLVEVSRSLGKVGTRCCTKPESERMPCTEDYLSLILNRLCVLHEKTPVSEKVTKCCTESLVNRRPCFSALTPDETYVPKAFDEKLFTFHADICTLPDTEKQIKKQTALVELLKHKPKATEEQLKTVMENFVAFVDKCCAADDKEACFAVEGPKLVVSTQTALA
# Follistatin (Homo sapiens), sequence (P19883 whole entry, looked up): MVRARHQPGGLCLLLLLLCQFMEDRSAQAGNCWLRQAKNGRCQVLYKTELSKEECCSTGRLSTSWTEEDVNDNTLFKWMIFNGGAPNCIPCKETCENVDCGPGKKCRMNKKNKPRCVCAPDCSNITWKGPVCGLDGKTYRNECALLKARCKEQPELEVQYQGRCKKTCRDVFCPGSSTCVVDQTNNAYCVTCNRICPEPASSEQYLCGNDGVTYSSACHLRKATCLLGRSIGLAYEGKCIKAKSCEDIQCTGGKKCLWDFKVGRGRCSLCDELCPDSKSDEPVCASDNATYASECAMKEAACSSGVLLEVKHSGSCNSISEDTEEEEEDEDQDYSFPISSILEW
# Focal adhesion kinase 1 (Homo sapiens), sequence (Q05397 whole entry, looked up): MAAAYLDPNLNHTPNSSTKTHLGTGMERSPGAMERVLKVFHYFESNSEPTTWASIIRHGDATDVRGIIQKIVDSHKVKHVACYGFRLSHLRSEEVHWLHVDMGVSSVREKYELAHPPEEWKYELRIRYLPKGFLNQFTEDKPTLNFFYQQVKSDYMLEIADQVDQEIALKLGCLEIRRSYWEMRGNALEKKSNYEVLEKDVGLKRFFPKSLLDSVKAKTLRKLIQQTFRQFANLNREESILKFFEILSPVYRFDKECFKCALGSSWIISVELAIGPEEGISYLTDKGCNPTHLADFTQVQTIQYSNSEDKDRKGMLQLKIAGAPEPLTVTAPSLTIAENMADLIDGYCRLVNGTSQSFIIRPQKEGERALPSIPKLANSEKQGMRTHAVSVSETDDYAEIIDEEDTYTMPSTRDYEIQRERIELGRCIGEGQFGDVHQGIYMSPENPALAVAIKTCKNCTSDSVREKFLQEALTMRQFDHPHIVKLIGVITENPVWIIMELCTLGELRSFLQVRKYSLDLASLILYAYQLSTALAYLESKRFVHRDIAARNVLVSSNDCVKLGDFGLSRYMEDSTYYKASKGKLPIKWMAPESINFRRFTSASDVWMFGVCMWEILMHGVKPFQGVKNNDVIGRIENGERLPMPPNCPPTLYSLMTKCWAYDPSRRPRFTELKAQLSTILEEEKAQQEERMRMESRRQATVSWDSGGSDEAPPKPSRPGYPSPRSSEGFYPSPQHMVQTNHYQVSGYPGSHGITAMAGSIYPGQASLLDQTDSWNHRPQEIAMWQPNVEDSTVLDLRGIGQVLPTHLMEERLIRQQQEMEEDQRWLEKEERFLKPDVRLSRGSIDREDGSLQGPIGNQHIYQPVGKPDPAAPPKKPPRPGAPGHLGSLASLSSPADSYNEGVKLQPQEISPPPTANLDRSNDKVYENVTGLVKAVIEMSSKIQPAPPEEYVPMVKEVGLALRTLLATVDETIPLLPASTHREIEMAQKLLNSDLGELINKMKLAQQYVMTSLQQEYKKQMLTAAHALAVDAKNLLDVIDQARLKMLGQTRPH
# Concanavalin-A (Canavalia ensiformis), sequence (P02866 whole entry, looked up): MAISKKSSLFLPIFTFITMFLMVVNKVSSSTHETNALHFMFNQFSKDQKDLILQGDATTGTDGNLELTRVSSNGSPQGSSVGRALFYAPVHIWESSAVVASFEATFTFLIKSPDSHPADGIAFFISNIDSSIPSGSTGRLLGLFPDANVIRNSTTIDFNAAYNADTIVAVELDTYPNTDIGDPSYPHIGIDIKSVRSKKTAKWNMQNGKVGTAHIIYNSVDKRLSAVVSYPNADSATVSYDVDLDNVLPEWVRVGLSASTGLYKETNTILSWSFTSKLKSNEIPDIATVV
# Fibroblast growth factor 2 (Homo sapiens), sequence (P09038 whole entry, looked up): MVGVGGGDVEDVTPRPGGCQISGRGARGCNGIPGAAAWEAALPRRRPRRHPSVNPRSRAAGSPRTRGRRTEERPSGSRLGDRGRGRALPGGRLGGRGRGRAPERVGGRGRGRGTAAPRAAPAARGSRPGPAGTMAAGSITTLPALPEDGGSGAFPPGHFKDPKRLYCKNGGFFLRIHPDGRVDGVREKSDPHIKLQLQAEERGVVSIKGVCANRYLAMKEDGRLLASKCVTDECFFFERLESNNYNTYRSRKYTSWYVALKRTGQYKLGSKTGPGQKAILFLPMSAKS
SMILES,composite z-score (Albumin (Bos taurus)),composite Z-score [1],composite z-score [2],composite z-score [3],composite z-score [4],composite z-score [5],composite z-score [6],composite z-score (Sam68 (KHDRBS1)),composite z-score [7],composite z-score [8],composite z-score [9],composite z-score [10],composite z-score [11],composite z-score [12],composite z-score [13],composite z-score [14],z-score [15],composite z-score (Lefty1),composite z-score [16],z-score [17]
[N-]=[N+]=NCc1ccccc1[C@@H]1OC(c2ccc(OCCCO)cc2)=N[C@]1(Cc1ccccc1N=[N+]=[N-])C(=O)O,1,-0.164 (inactive),0.663,0.481,0.566,2.4,0.262,1.31,-0.126,1.13,3.38,1.23,0.334,1.04,1.1,0.626,-0.652,-0.132,1.21,-5.68 (inactive)
N#Cc1ccc(NN2C(C(O)C3CC=CCC3)C=CC3C(=O)N(c4ccccc4)C(=O)C32)cc1 (stereo not given),1.03,-0.098 (inactive),0.106,-0.0037,0.486,3.13,0.452,1.32,0.0572,1.14,0.118,1.28,0.534,1.02,0.46,1.05,0.0165,0.361,1.36,-0.852 (inactive)
COC(=O)c1cccc([C@H]2OC(=CC(=O)OC(C)C)C[C@@H](c3cccc(C(=O)OC)c3)O2)c1,0.937,0.587 (inactive),0.455,-0.118,0.745,1.78,0.93,1.29,-0.338,1.2,1.51,1.24,1.09,1,1.11,0.748,-0.562,0.679,0.961,-1.74 (inactive)
C=CCC(OC(C)=O)[C@@H]1[C@@H](N(Cc2cccc3ccccc23)C(=O)Cc2ccc(OC)cc2)c2cc(OCCCO)ccc2N1C(=O)c1ccc2ccccc2c1 (stereo not given in full),0.226,-0.0662 (inactive),0.0232,-0.143,0.331,0.481,-0.0588,-0.278,0.0839,0.0699,-0.185,-0.322,0.321,0.475,0.792,-0.0926,0.0343,0.143,0.453,0.851 (inactive)
CC1CC/C=C\[C@H]2OC34C=CCN(C(C)(C)C)C(=O)[C@H]3N(CCCO)C(=O)[C@@H]4C2C(=O)O1 (stereo not given in full),-1.53,0.398 (inactive),-0.155,-0.164,0.916,0.386,0.71,-0.307,-0.286,-0.532,0.441,-0.137,-0.441,-0.735,-0.404,-0.685,0.0255,-0.842,-0.723,0.477 (inactive)
C=CCC(OC(C)=O)[C@@H]1[C@@H](N(Cc2cc3ccccc3o2)C(=O)c2cccc3ccccc23)c2cc(OCCCO)ccc2N1C(=O)c1ccc2ccccc2n1 (stereo not given in full),0.423,-0.315 (inactive),0.0155,-0.147,0.112,-0.197,0.637,0.31,0.0615,-0.495,-0.164,-0.332,0.169,-0.137,0.403,0.285,-0.0913,0.496,-0.0075,-0.305 (inactive)
O=C1[C@H]2C=C(I)[C@H](C[C@@H]2c2ccccc2)[C@@]12CO2,-0.406,-0.623 (inactive),-0.0647,-0.153,-0.154,-0.234,-0.225,0.0643,0.664,-0.267,0.214,0.0555,-0.142,-0.347,0.742,0.111,0.949,0.334,-0.1,-0.218 (inactive)
CO[C@H]1O[C@H](CO)[C@@H](OC(=O)Nc2ccc3c(c2)OCO3)[C@H](OC(=O)Nc2ccccc2-c2ccccc2)[C@H]1OC(=O)Nc1ccccc1-c1ccccc1,0.287,0.0432 (inactive),0.214,0.084,0.687,2.27,0.869,1.29,-0.162,1.03,1.73,1.26,1.17,0.435,0.694,0.819,-0.559,-0.152,0.331,-1.22 (inactive)
CC(C)NC(=O)[C@@H]1c2ccccc2C(=O)N(Cc2ccccc2C(F)(F)F)[C@H]1c1ccc(CO)cc1,-0.273,-0.483 (inactive),-0.0144,-0.0901,0.726,0.725,0.647,-0.0631,-0.585,-0.329,-0.403,-0.358,-0.156,-0.55,0.471,0.232,-0.18,-1.5,0.145,0.681 (inactive)
CO[C@H]1O[C@H](CO)[C@@H](OC(=O)Nc2ccccc2-c2ccccc2)[C@H](OC(=O)Nc2ccccc2)[C@H]1OC(=O)Nc1ccccc1,0.167,-0.295 (inactive),0.199,-0.0846,0.701,2.41,0.268,1.3,0.697,1.15,1.38,1.29,0.508,0.991,1.3,1.86,-1.06,0.719,0.679,-0.849 (inactive)
CCOC(=O)C1=CCC(c2cc3ccccc3[nH]2)N(CCN2CC(C(=O)OCC)=CCC2c2cc3ccccc3[nH]2)C1 (stereo not given),0.656,0.0551 (inactive),0.15,-0.108,0.521,4.05,0.674,1.29,0.106,1.14,1.65,1.22,0.142,0.974,0.748,0.0905,-1.43,0.24,1,1.77 (inactive)
